L3MBTL1 block: inhibitors of human L3MBTL1; AlphaScreen L3MBTL1–H3K9me1 peptide binding; 0.66% of 230,000 active; Potency, µM (doses to about 57.1 µM), without a hit: at the highest dose activity, negative = inhibition, hits mostly inhibitors; further: potency means the concentration at half of the fitted maximal effect; on the % scale 0 is the no-effect control and ±100 the full control effect; nearly all actives have a fitted effect of over 60% in size
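AlphaScreen assay: L3MBTL1 (50 nM final) was preincubated 30 min at room temperature with biotinylated H3(1-15)K9me1 peptide (75 nM final), then 30 min with library compounds; streptavidin donor and nickel chelate acceptor beads (10 ug/mL final) added, 30 min dark.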
HP1b chromo inh: inhibitors of HP1-beta chromodomain binding to methylated histone tails | P83916 | AlphaScreen HP1-beta / biotin-H3K9me3 peptide binding | Potency, µM (series often up to 114 µM), inactives show at the highest dose activity change, negative = inhibition, actives largely listed as inhibitors | 0.56% of 390,000 active; further: potency means the concentration at half of the fitted maximal effect; nearly all actives have a fitted effect of over 70% in size
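AlphaScreen: HP1-beta (50 nM) preformed 30 min with biotin-H3(1-18)K9me3 peptide (50 nM) in PBS pH 7.4, 0.01% Tween-20. Compound added for 30 min at RT, then streptavidin donor/nickel chelate acceptor beads (10 ug/mL) for 30 min.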
JMJD2A Tudor: inhibitors of human JMJD2A Tudor domain; AlphaScreen JMJD2A-Tudor / H3K4me3 peptide binding; Potency, µM (doses to about 114 µM), for inactives: at the highest dose activity change, negative = inhibition, most hits filed as inhibitors; 4.4% of 390,000 active; further: potency means the concentration at half of the fitted maximal effect; on the % scale 0 is the no-effect control and ±100 the full control effect; nearly all actives have a fitted effect of over 50% in size
Target sequence (O75164 whole entry, looked up, the tested form may be a part): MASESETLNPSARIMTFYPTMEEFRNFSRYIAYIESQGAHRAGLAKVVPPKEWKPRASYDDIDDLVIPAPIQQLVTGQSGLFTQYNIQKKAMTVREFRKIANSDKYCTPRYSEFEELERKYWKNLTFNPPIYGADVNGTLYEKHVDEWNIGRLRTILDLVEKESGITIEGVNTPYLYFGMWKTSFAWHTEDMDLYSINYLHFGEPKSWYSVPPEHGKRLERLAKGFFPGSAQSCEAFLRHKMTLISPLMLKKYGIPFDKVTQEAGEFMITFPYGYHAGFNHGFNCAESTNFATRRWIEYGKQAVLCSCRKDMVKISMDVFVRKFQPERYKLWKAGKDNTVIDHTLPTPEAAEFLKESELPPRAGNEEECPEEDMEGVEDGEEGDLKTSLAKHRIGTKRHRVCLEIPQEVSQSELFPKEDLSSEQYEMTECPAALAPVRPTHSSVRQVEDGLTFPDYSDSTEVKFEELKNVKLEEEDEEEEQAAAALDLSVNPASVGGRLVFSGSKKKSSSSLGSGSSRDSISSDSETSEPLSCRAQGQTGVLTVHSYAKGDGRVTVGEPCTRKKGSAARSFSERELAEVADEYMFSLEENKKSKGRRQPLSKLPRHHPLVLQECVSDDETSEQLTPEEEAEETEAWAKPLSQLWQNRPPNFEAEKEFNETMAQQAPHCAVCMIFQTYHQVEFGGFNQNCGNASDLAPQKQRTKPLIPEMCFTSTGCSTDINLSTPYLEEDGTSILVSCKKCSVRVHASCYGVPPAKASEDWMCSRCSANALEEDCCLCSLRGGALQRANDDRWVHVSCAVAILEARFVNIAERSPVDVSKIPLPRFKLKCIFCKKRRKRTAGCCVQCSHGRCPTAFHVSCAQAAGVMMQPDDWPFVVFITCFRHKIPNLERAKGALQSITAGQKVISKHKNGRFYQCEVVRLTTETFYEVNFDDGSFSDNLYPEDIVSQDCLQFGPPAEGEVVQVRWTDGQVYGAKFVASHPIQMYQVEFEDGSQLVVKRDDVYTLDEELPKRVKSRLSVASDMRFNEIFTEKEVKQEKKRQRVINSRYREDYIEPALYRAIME
PI5P4K alpha inh: inhibitors of human PI5P4K alpha. PI5P4Kalpha enzyme, ADP-Glo luminescence, 60 min; hits give low values. max response, %. 1.2% of 330,000 active. AID 652105. P48426; active means max response of -50% or lower; inconclusive means between -30% and -50%; inactive means -30% or higher; further: value at the top dose of about 77 µM; on the % scale 0 is the no-effect control and ±100 the full control effect
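PI5P4Kalpha ADP-Glo assay; 5 microM ATP final; 60 min RT reaction; HEPES pH 7.4/EGTA/CHAPS, 5% DMSO; controls lacking substrate or enzyme; luminescent end-point.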
G9a inh: G9a (human) methyltransferase inhibition | Q96KQ7 | G9a H3K9 monomethylation, AlphaScreen, 2 h | Potency, µM (top dose mostly 102 µM), without a hit: top-dose activity, negative = inhibition, most hits filed as inhibitors | 8.8% of 350,000 active; further: potency means the concentration at half of the fitted maximal effect; on the % scale 0 is the no-effect control and ±100 the full control effect; nearly all actives have a fitted effect of over 75% in size
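Compounds were preincubated with 20 nM G9a for 15 min, after which biotinylated H3K9 peptide (500 nM) and SAM (20 uM) started a 2 h room-temperature reaction. Monomethylated product was quantified by antibody-based AlphaScreen chemiluminescence.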
BAZ2B inh: inhibitors of human BAZ2B bromodomain. Q9UIF8. Potency, µM (doses to about 114 µM), inactives show at the top dose activity change, negative = inhibition, usual class: inhibitors. AlphaScreen BAZ2B-H3K14Ac peptide displacement. 4.4% of 360,000 active; further: potency means the concentration at half of the fitted maximal effect; on the % scale 0 is the no-effect control and ±100 the full control effect; nearly all actives have a fitted effect of over 60% in size
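Compounds, titrated to a top concentration of 110 uM, were incubated 30 min at room temperature with preformed BAZ2B/acetyl-K14 H3 peptide complex (50 nM each). Proximity signal was measured by AlphaScreen after 20 min with beads.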
* = called active by the depositor; ? = inconclusive; . = no result shown; ! = not active in a repeat; [ ] = remark or other dose. Shown are actives, neighbours in structure and some others; about 11% of the full set was active somewhere. Unless noted, the call rests on the fitted dose curve; in most records, active means well fitted inhibition curve with a large enough effect; inconclusive means small, poorly fitted or top-dose-only effect; inactive means no such curve, though single readings can be large or run the other way.

SMILES	L3MBTL1 block	HP1b chromo inh	JMJD2A Tudor	PI5P4K alpha inh	G9a inh	BAZ2B inh
Cc1cccc(CN2CCN(c3ccc(Cl)cc3)CC2)c1	-7%	?	22µM*	-11	32µM*	50µM*
Cc1ccc(OP2(=O)Nc3cc(C)c(C)cc3S2)cc1 (stereo unspecified)	.	-7%[57 µM]	1.3µM*	5	.	.
CN1CCCN(C(=O)COc2ccccc2)CC1	.	31%	12%	0	.	-2%
Cc1ccccc1NC(=O)Oc1cccc(OC(=O)c2ccccc2)c1	.	62%	-11%	11	26%	-2%
COc1ccccc1OCC#CCN1CCOCC1	-12%[2.29 µM]	71µM*	?	6	4µM*	28µM*
CC(C)CC(=O)Nc1ccc(C(=O)Cn2c(=O)oc3ccccc32)cc1	?	8%	-30%	-16	-4%	?
NC(N)=NOCCC(N)C(=O)O (stereo unspecified)	.	.	.	.	30µM*!	.
C=CCn1c(O)c(C(CC)=Nc2cccc(C(=O)O)c2)c(=O)[nH]c1=O	-20%	50%	-10%	?	?	-30%
O=C(Nc1ccc(Oc2ccc(Cl)cc2)c(Cl)c1)c1cc(I)cc(I)c1O	.	-13%	79µM*	-55*	?	?
COc1cc2[nH]c(=O)n(CCCCCC(=O)N3CCN(c4cccc(C(F)(F)F)c4)CC3)c(=O)c2cc1OC	.	-2%	?	.	-28%[59 µM]	-13%
Cc1cccc2sc(NC(=O)c3cccn(Cc4ccccc4)c3=O)nc12	.	-11%	-8%	.	20%[59 µM]	-12%
COc1ccc2c(c1)/C(=C/c1cnc[nH]1)C(=O)N2	.	9%	-30%	-18	30%[59 µM]	50µM*
C[N+]1(C)C2CC[C@H]1CC(OC(=O)[C@@H](CO)c1ccccc1)C2 (stereo partly specified)	.	.	.	.	-3%[59 µM]	.
CCOP(=O)(Cc1cc(C(C)=O)c(C)o1)OCC	-28%	18%	-23%	-4	8.9µM*	-15%
COc1ccc(CNCCc2cccc(F)c2)c2ccccc12	3%	.	.	.	.	?
CS(=O)(=O)N1CCC2(CC1)CN(Cc1ccncc1)C2	.	.	.	.	4%[12.7 µM]	.
CCOP(=O)(OCC)C1(O)C(=O)Nc2ccccc21 (stereo unspecified)	-13%	17%	-19%	-7	9%[59 µM]	-5%
CCCCC(=O)C1C(=O)NC(=O)NC1=O	-6%	21%	56µM*	-14	-11%[59 µM]	-30%
C/C(=N\NC(N)=O)c1c(O)n(C)c(=O)n(C)c1=O	-1%	28%	40µM*	-12	?	.
O=C(O)CCCC[C@H]1SC[C@H]2NC(=O)N[C@@H]21	.	.	.	.	0.4µM*	.
O=C1NC(=O)C(=Cc2cc3c(cc2[N+](=O)[O-])OCO3)C(=O)N1	-5%	0%	-35%	?	7.9µM*	-29%
O=C(C1CC(c2ccccc2O)=NO1)N1CCC2(CC1)OCCO2 (stereo unspecified)	.	12%	14µM*	.	50µM*	-8%
Cc1ccc(-n2nc(C)c(C3C(C#N)=C(N)Oc4c3c(=O)oc3ccccc43)c2Cl)cc1 (stereo unspecified)	-10%	.	.	.	1%[59 µM]	2%
O=[N+]([O-])OC1CO[C@H]2C(O[N+](=O)[O-])COC12 (stereo partly specified)	.	.	.	.	-39%[2.33 µM]	.
Clc1cccc(N2CCNCC2)c1Cl	9%	30%	-2%	5	3%[59 µM]	-1%
SMILES	L3MBTL1 block	HP1b chromo inh	JMJD2A Tudor	PI5P4K alpha inh	G9a inh	BAZ2B inh
Cc1ccc(N2C(=O)CC(=O)NC2=O)cc1Cl	.	38%	-7%	-10	.	-14%
Oc1ccc(Cl)cc1CN1CCN(Cc2ccccc2)CC1	.	72%	-24%[57.1 µM]	3	?	?
CCOc1cc(CN2CCN(C(=O)Cc3ccccc3)CC2)ccc1OC	-3%	?	28µM*	1	.	56µM*
COc1cc(OC)c(OC)cc1CNCCc1ccc(F)cc1	-85%	-16%	63µM*	3	.	-17%
O=C1C(Cl)=C(N2CCOCC2)C(=O)N1c1ccccc1F	?	76%	-12%	8	35µM*	-27%
O=c1[nH]c(=O)n(-c2cccc3ccccc23)c(O)c1C=NCCCn1ccnc1	.	30%	-6%	8	-7%	56µM*
COc1cc(/C=C2\C(=O)NC(=O)N(c3ccccc3)C2=O)cc(OC)c1OC	.	18%	-25%	?	?	-37%
O=C1c2ccccc2C(=O)c2c1ccc1c(=O)n(-c3ccccc3)[nH]c21	-7%	-6%	-21%	-12	3.2µM*	-26%
C=CCn1cc(C=C2C(=O)N(C)C(=O)N(C)C2=O)c2ccccc21	.	43%	-11%	-1	-3%	5%
CN(C)c1ccc(C=C(C#N)C#N)cc1	7%	28%	-18%	-1	7%[59 µM]	-21%
COc1cc(C(=O)NC(=S)N2C[C@H]3C[C@H](C2)c2cccc(=O)n2C3)cc(OC)c1OC	12%	19%	-9%	10	25µM*	?
O=C1NC(=O)C2(Cc3ccccc3N3CCCC32)C(=O)N1c1cccc(Cl)c1 (stereo unspecified)	1%	31%	-32%	?	32µM*	10%
O=C(Nc1ccc2c(c1)OCCO2)c1cccn(Cc2cccc([N+](=O)[O-])c2)c1=O	.	20%	?	.	?	-25%
CCN(CC)S(=O)(=O)c1cccc(N=Nc2c(O)n(CC)c(=S)n(CC)c2=O)c1	-18%	?	20µM*	5	?	?
